# Source: PubChem BioAssay (Broad Institute)
# BL2 CD40 inh – inhibitors of CD40-induced NF-kB signaling, primary screen, BL2 cells, luciferase reporter, single point; inhibition, % at 10 µM; CD40L-induced, 4 h; AID 1053188, 2014; actives 0.94% (n = 83,000);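 active means mean inhibition of at least 50% with a set share of replicates also reaching that level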
# A number is an active result; – = inactive; [ ] = another dose, or the depositor's remark. This excerpt belongs to a sample that is enriched for hits.
SMILES,BL2 CD40 inh
CSc1ncc(Cl)c(C(=O)Nc2cccc3ccccc23)n1,–
O=C(COCc1cc(-c2ccc3c(c2)OCO3)on1)N1CCCCC1,–
CO[C@H]1CC[C@@H]2CCN(C)C(=O)CC3(CCCCC3)CN(C)C(=O)c3cc(C#N)ccc3OC[C@@H]1O2,–
C[C@@H]1CN([C@@H](C)CO)C(=O)c2c(c3ccccc3n2C)-c2ccccc2CO[C@H]1CN(C)C(=O)Nc1cccc(Cl)c1Cl,–
O=C(CN1CCC(C(=O)c2ccc3c(c2)OCCO3)CC1)NC1CCCC1,–
CN(C)CC(=O)N1CC2(C1)[C@@H](c1ccccc1)[C@@H](CO)N2S(C)(=O)=O,–
CN(CC(=O)Nc1ccccc1Cl)C(=O)c1ccc(N2CCCCCC2)c([N+](=O)[O-])c1,–
CN(Cc1ccccc1)S(=O)(=O)c1ccc(OCC(=O)NCc2ccccn2)cc1,–
c1ccc(-c2cccc(-c3ccccn3)n2)nc1,–
CCS(=O)(=O)N1[C@H](CO)[C@H](c2ccc(C#CCC3CCCC3)cc2)[C@@H]1C#N,–
O=C(CN1CCN(C(=O)C2CCC2)CC1)Nc1ccc(F)cc1,–
COC(=O)Nc1ccc(NC(C)=O)cc1,–
COc1ccccc1N1CCN(c2ccc(-c3ccccc3)nn2)CC1,53
O=C(Nc1nnc(C2CC2)s1)C1CC(=O)N(c2ccc3c(c2)OCCO3)C1 (stereo not given),51.2
CCOC(=O)c1ccc(NS(C)(=O)=O)cc1,–
CCCCN(C(=O)COC(=O)c1ccc(C)s1)c1c(N)n(CCC)c(=O)[nH]c1=O,–
CCOC(=O)C1CCN(c2nc3ccccc3n2CC(=O)c2ccccc2)CC1,–
CCOC(=O)CN(c1ccccn1)S(=O)(=O)c1ccccc1,–
Cc1nn2c(-c3cccnc3)ccnc2c1-c1ccccc1,–
CCCS(=O)(=O)NC(=O)C1(C)CCCN(C(=O)c2c(-c3ccccc3)noc2C)C1 (stereo not given),–
C[C@@H]1CN([C@H](C)CO)C(=O)c2cccc(NS(=O)(=O)c3ccc(Cl)cc3)c2O[C@H]1CN(C)Cc1ccc(C(=O)Nc2ccccc2N)cc1,–
O=S(=O)(N1CCCCC1)N1CCN(S(=O)(=O)N2CCCCC2)CC1,–
O=[N+]([O-])c1ccc(Sc2ccccn2)nc1,–
CC(=O)N(CCC(Cc1ccccc1)c1ccc2c(c1)OCO2)Cc1ccccc1F (stereo not given),–
C[C@H](CO)N1C[C@H](C)[C@@H](CN(C)C(=O)Nc2cccc(Cl)c2Cl)OCc2ccccc2-c2c(n(C)c3ccccc23)C1=O,–
SMILES,BL2 CD40 inh
C[C@@H]1CCCCO[C@H](CN(C)Cc2ccc(C(F)(F)F)cc2)[C@H](C)CN([C@H](C)CO)C(=O)c2cc(NC(=O)Nc3cccc4ccccc34)ccc2O1,–
C[C@@H]1CN([C@@H](C)CO)C(=O)Cc2cc(NS(=O)(=O)c3ccc(Cl)cc3)ccc2O[C@H]1CN(C)Cc1ccc(Cl)c(Cl)c1,64.8
O=S(=O)(c1ccccc1)N1CCN(S(=O)(=O)c2ccccc2)C1,–
Cc1cc(Br)ccc1SCC(=O)Nc1cccnc1,–
Cc1cc(Nc2nc3c(c(=O)n(C)c(=O)n3C)n2C)n(-c2ccc(Cl)cc2)n1,–
CN(CC(=O)Nc1ccccc1Br)C(=O)c1cc2c(s1)CCCCC2,–
C=C1CC(COc2cc(=O)oc3ccccc23)(c2ccccc2)OC1=O (stereo not given),–
Nc1nc(SCC(=O)N2CCN(c3ccc(F)cc3)CC2)n[nH]1,–
CCCNC(=O)N1[C@H](CO)[C@H](c2ccc(-c3cccnc3)cc2)[C@@H]1C#N,–
C[C@H]1CN([C@@H](C)CO)C(=O)c2c(c3ccccc3n2C)-c2ccccc2CO[C@H]1CN(C)C(=O)Nc1cccc(Cl)c1Cl,–
O=C(C[C@@H]1CC[C@H]2[C@@H](COC[C@@H](O)CN2Cc2cc(F)ccc2F)O1)NCc1ccc(Oc2ccccc2)cc1,51[25 µM]
C[C@H](CO)N1C[C@H](C)[C@@H](CN(C)Cc2ccc(C(=O)O)cc2)Oc2ccc(NS(=O)(=O)c3cccs3)cc2C1=O,–
C[C@@H]1CN([C@@H](C)CO)C(=O)c2cccc(NC(=O)Nc3ccc(F)cc3)c2O[C@H]1CN(C)S(=O)(=O)c1ccc(Cl)cc1,–
O=C(OCC1OC2OC3(CCCCC3)OC2C2OC3(CCCCC3)OC12)c1ccccc1 (stereo not given),–
Cn1c(SC/C=C/c2ccccc2)nnc1-c1cccnc1,–
CC(C)NC(=O)N1[C@H](C#N)[C@@H](c2ccc(C#CC3CCCC3)cc2)[C@H]1CO,–
Nc1ccc(Sc2nnnn2-c2ccccc2)c(Cl)c1,–
O=C(COc1ccc2c(c1)OCO2)Nc1nccs1,46.6
CO[C@@H](CN(C)S(=O)(=O)c1ccc(C)cc1)[C@H](C)CN([C@H](C)CO)S(=O)(=O)c1cccc(Cl)c1,–
CC(=O)c1ccc(NC(=O)c2noc3c2CCC3)cc1,57.5
c1ccc2c(c1)Sc1ccccc1-n1cnnc1-2,–
COc1ccccc1NC(=O)N1CCCCN2[C@H](CO)[C@@H](c3ccc(-c4cccc(C#N)c4)cc3)[C@H]2C1,–
O=C(C1CCCCC1)N1CCCn2c1nc1ccccc12,–
O=C(C[C@@H]1C=C[C@@H](NC(=O)c2ccc3c(c2)OCO3)[C@@H](CO)O1)NC1Cc2ccccc2C1,–
O=C(COc1ccc2c(c1)CCC2)Nc1ccccn1,90
SMILES,BL2 CD40 inh
O=C(Cc1cccc([N+](=O)[O-])c1)Nc1ccccc1,–
C[C@@H]1CN([C@@H](C)CO)C(=O)c2ccccc2-c2ccccc2CO[C@@H]1CN(C)C(=O)N[C@H](C)c1ccccc1,–
CCc1cc2c(=O)c(-c3ccc4c(c3)OCCO4)coc2c(CN2CCCCC2C)c1O (stereo not given),32
O=C(CCC(=O)CCN1CCCCC1)CCN1CCCCC1,77.4
C=CCN1C(=O)/C(=C2/Sc3ccc(OC)cc3N2C)SC1=Nc1ccccc1,–
c1ccc(-c2nnc(-c3ccccn3)nn2)nc1,49.2
COc1ccc(S(=O)(=O)Nc2ccc3c(c2)C(=O)N([C@H](C)CO)C[C@@H](C)[C@@H](CN(C)Cc2ccc(C(F)(F)F)cc2)OCCCC[C@H](C)O3)cc1,58[25 µM]
Cc1nc2c(=O)n(C)c(=O)n(C)c2nc1Cl,105
Cc1cc(Nc2cccc([N+](=O)[O-])c2)n2c(nc3ccccc32)c1C#N,78
O=C(c1ccc(-c2ccc([N+](=O)[O-])cc2)o1)N1CCCC(C(F)(F)F)C1 (stereo not given),60.8
COc1ccc(C(=O)C2CC2c2ccc3c(c2)OCO3)cc1 (stereo not given),–
NNC(=O)c1cc2cc(OC(F)(F)F)ccc2[nH]1,–
